# What was measured:
# Assay in all cases: DAPPL (digital affinity profiling via proximity ligation, sequencing); 10 mM Tris-HCl pH 7.5, 50 mM NaCl, 1 mM DTT, 4% glycerol, room temperature, 30 min; GST-TFs on glutathione beads, 16-mer random dsDNA library, 0.1% formaldehyde crosslink after washing; high values mean tight binding
# FEV = target: T1, FEV (Homo sapiens, UniProt Q99581 1-238); details: protein: recombinant; tags: N-terminal GST; dsDNA, one strand shown
# T1 sequence: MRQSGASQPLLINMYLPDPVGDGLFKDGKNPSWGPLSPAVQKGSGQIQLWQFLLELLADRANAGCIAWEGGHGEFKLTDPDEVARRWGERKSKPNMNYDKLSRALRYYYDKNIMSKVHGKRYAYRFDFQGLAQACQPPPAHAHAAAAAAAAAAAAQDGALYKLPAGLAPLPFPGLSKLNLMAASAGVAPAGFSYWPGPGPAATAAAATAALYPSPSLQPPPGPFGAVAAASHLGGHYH
# In short: (§1)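 The binding signal reported is, for every hexamer, its read frequency for a factor over its read frequency for the tag-only sample. Reads came from pools of yeast-expressed, GST-fused human transcription factors on glutathione beads, barcoded with DNA and mixed with that sample, which were incubated with 200 nmole of a random double-stranded 16-mer DNA library in Tris/NaCl/DTT/glycerol buffer at room temperature for 30 min. After washing, the pools were crosslinked with 0.1% formaldehyde, proximity-ligated with BsaI/T4 ligase for 1 h at 37 °C, PCR-amplified and sequenced on an Illumina NextSeq500.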
# ETV5 = ETV5 (Homo sapiens, UniProt P41161 1-510); details: protein: recombinant; tags: N-terminal GST; dsDNA, one strand shown
# In short: as §1
# HSF1 = HSF1 (Homo sapiens, UniProt Q00613 1-529); details: protein: recombinant; tags: N-terminal GST; chain copies: 3; dsDNA, one strand shown
# In short: as §1
# SPIC = target: T2, SPIC (Homo sapiens, UniProt Q8N5J4 1-248); details: protein: recombinant; tags: N-terminal GST; dsDNA, one strand shown
# T2 sequence: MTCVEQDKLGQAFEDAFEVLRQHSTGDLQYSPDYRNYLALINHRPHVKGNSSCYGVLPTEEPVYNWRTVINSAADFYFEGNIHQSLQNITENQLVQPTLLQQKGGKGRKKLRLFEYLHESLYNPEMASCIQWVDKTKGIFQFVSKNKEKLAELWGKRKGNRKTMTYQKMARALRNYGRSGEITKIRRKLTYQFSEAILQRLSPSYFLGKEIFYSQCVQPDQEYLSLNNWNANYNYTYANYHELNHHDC
# In short: as §1
# ELF4 = ELF4 (Homo sapiens, UniProt Q99607 1-663); details: protein: recombinant; tags: N-terminal GST; dsDNA, one strand shown
# In short: as §1
# ELK4 = target: T3, ELK4 (Homo sapiens, UniProt P28324-2 1-405); details: protein: recombinant; tags: N-terminal GST; dsDNA, one strand shown
# T3 sequence: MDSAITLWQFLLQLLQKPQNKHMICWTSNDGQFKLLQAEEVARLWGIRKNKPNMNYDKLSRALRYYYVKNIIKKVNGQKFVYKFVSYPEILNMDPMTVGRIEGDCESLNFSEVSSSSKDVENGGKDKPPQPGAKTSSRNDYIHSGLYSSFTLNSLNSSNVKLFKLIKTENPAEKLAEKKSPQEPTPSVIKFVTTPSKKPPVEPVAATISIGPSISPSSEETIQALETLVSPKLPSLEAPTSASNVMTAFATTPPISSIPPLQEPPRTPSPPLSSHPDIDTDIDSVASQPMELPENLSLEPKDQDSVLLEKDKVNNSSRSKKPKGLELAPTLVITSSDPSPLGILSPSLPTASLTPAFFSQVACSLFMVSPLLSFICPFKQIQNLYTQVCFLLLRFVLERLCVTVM
# In short: as §1
# ETV2 = target: T4, ETV2 (Homo sapiens, UniProt O00321 1-342); details: protein: recombinant; tags: N-terminal GST; dsDNA, one strand shown
# T4 sequence: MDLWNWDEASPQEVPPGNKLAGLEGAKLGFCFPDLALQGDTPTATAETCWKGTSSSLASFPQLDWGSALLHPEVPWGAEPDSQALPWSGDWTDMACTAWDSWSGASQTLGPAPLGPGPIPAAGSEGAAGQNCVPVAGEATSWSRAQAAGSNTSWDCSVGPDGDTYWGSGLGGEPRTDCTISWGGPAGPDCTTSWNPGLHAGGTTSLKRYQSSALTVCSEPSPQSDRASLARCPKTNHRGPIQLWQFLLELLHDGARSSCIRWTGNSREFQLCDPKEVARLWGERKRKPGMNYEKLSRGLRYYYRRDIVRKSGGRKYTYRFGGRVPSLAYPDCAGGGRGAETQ
# In short: as §1
# CRX = CRX (Homo sapiens, UniProt O43186 1-299); details: protein: recombinant; tags: N-terminal GST; dsDNA, one strand shown
# In short: as §1
# ETV1 = ETV1 (Homo sapiens, UniProt P50549 1-477); details: protein: recombinant; tags: N-terminal GST; dsDNA, one strand shown
# In short: as §1
# Sequence of ETV1 (P50549 whole entry): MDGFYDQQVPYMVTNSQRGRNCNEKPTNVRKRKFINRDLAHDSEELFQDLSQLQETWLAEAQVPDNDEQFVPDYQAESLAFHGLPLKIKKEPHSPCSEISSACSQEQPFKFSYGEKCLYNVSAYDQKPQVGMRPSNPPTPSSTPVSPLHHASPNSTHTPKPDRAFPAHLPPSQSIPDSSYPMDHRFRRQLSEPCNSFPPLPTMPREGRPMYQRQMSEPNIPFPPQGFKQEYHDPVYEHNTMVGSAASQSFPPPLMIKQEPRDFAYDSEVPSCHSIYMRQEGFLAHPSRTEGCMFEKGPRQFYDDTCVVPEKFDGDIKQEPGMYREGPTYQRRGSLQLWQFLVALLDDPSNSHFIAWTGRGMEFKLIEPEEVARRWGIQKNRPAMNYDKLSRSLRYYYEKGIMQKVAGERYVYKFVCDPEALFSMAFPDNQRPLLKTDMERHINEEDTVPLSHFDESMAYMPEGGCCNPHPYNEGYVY
# Sequence of HSF1 (Q00613 whole entry): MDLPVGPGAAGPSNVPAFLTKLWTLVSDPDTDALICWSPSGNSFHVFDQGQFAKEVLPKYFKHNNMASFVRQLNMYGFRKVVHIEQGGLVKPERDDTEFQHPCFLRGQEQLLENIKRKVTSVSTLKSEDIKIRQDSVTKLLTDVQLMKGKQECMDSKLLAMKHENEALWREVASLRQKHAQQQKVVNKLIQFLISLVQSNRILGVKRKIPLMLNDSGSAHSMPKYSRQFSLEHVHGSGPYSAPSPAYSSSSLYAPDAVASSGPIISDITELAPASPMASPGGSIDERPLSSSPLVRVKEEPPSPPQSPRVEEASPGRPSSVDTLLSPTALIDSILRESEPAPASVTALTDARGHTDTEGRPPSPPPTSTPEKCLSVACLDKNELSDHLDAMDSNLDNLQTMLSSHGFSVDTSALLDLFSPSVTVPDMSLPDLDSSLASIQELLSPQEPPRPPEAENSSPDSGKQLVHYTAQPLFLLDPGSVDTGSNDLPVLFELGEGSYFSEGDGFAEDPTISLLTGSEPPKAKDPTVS
# Sequence of CRX (O43186 whole entry): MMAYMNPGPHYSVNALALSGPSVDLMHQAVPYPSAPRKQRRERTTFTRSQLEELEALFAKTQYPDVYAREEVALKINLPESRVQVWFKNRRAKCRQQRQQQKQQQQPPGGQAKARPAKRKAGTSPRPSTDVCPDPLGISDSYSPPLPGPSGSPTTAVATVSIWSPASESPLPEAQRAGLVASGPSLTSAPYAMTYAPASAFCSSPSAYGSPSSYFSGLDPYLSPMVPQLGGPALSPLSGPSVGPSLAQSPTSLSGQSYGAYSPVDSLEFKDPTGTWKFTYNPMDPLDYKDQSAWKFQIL
# Sequence of ETV5 (P41161 whole entry): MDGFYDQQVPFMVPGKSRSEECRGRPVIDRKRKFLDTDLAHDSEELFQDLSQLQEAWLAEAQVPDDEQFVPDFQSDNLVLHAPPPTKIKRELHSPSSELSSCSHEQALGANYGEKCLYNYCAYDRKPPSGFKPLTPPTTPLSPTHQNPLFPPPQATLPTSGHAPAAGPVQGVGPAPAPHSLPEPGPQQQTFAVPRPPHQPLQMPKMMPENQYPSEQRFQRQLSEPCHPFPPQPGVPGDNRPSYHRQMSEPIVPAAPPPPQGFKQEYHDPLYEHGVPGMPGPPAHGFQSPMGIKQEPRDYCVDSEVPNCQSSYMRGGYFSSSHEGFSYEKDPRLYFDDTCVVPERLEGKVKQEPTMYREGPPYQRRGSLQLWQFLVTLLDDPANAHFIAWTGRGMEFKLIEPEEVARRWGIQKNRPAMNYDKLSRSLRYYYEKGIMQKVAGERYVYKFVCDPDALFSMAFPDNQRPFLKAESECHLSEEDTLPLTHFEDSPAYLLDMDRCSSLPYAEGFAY
# Sequence of ELF4 (Q99607 whole entry): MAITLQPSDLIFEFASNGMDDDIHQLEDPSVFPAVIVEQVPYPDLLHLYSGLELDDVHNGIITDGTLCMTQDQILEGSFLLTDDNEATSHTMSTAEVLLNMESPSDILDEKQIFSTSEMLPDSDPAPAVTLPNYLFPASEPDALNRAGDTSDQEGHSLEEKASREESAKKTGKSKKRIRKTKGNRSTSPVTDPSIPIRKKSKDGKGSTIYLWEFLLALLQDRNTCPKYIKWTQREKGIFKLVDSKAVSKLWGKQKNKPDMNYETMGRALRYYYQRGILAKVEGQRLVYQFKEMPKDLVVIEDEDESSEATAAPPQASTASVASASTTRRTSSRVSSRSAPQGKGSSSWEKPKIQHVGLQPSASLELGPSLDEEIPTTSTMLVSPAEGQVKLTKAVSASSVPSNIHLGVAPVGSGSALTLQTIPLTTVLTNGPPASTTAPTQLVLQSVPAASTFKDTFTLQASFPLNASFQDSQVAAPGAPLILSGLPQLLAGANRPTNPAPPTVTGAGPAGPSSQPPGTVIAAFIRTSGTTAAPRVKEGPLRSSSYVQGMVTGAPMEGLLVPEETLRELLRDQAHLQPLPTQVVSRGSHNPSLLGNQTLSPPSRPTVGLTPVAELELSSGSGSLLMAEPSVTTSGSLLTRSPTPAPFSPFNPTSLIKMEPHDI
sequence,measurement,setting,value
TGATTT,binding signal,FEV,"1.26 fold enrichment (6-mer frequency, TF over GST control)"
same,binding signal,ETV5,"1.27 fold enrichment (6-mer frequency, TF over GST control)"
same,binding signal,HSF1,"1.27 fold enrichment (6-mer frequency, TF over GST control)"
same,binding signal,SPIC,"1.39 fold enrichment (6-mer frequency, TF over GST control)"
same,binding signal,ELF4,"1.23 fold enrichment (6-mer frequency, TF over GST control)"
same,binding signal,ELK4,"1.2 fold enrichment (6-mer frequency, TF over GST control)"
same,binding signal,ETV2,"1.29 fold enrichment (6-mer frequency, TF over GST control)"
same,binding signal,CRX,"1.35 fold enrichment (6-mer frequency, TF over GST control)"
same,binding signal,ETV1,"1.31 fold enrichment (6-mer frequency, TF over GST control)"

# Source: publication PMC7862700, “An all-to-all approach to the identification of sequence-specific readers for epigenetic DNA modifications on cytosine”
